Bioassay records from PubChem BioAssay.
BioA inh = blocks M. tuberculosis BioA enzyme activity; purified M. tuberculosis BioA enzyme, plate reader; inhibition, % at 9.99 µM; actives 0.096% (n = 360,000); in the data active means inhibition above about 40%; inconclusive means no clear call, values can overlap the other calls
FadD28 binding = M. tuberculosis FadD28 bisubstrate binding inhibition; FadD28 bisubstrate probe binding, fluorescence polarization; inhibition, % at 12.5 µM; actives 0.22% (n = 360,000); AID 588549; in the data active means inhibition above about 8.5%, passing the limit was not always enough; inconclusive means no clear call, values can overlap the other calls
Rv3671c protease = Rv3671c (M. tuberculosis) protease inhibition; inhibition, % at 5.96 µM; actives 0.048% (n = 320,000); in the data active means inhibition above about 38%;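 further: extracellular domain of Rv3671c used as enzyme; 0% = enzyme with DMSO and 100% = no enzyme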
TcdB GH inh = TcdB glycohydrolase inhibition; TcdB glycohydrolase enzymatic assay, plate reader; inhibition, % at 9.99 µM; actives 0.24% (n = 350,000); AID 652162; in the data active means inhibition above about 10%
RecA splice inh = Mtb RecA intein splicing inhibition; inhibition, % (concentration not given with the values); cell-free RecA intein splicing, fluorescence; AID 2221; P9WHJ3; actives 0.75% (n = 290,000); in the data active means inhibition above about 30%; inconclusive means no clear call, values can overlap the other calls;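 further: 0% = vehicle wells and 100% = reference inhibitor control wells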
Mtb UGM inh = inhibitors of M. tuberculosis UDP-galactopyranose mutase. purified UGM, fluorescence polarization probe displacement. inhibition, % at 10 µM. actives 0.06% (n = 320,000). P9WIQ1; in the data active means inhibition above about 10%, passing the limit was not always enough; inconclusive means no clear call, values can overlap the other calls
Target sequence (P9WIQ1 whole entry, looked up): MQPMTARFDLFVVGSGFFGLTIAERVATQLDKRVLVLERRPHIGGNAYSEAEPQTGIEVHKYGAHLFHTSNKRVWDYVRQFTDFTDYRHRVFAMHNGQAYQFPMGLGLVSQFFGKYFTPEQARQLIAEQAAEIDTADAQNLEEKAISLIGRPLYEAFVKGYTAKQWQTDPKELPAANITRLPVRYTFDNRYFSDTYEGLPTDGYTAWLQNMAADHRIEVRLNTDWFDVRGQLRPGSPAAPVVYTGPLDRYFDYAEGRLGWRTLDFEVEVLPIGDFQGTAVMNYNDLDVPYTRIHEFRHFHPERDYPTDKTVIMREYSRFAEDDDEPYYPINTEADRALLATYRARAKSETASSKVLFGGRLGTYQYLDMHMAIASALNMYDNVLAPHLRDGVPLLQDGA
GFP chromo cs = counter-screen: blocks GFP chromophore formation; shares compounds with RecA splice inh; cell-free GFP chromophore formation, fluorescence; EC50, µM; actives 83% (n = 2,100); AID 434968; call rule not given here
* marks the source's active call; other numbers are inactive results; ? = inconclusive; . = not tested or not shown. The list is not random: actives were taken first. Their share in the collection is about 0.97%.

SMILES | BioA inh | FadD28 binding | Rv3671c protease | TcdB GH inh | RecA splice inh | Mtb UGM inh | GFP chromo cs
CN(C)C(=O)[C@@H]1[C@@H](CO)[C@@H]2Cn3c(ccc(-c4ccncc4)c3=O)[C@H]1N2CC1CCCC1 | -1 | . | . | 0 | . | . | .
COC(=O)N/N=C\c1ccc(OC(=O)c2ccco2)cc1 | . | -3 | 12 | 1 | 40* | -2 | >38
C[C@@H](NC(=O)C[C@H]1CC[C@@H]2[C@H](COC[C@H](O)CN2C(=O)Nc2cccc(F)c2)O1)c1ccccc1 | 4 | . | . | 0 | . | . | .
C/C=C/c1ccc2c(c1)O[C@H](CN(C)Cc1ccccn1)[C@@H](C)CN([C@@H](C)CO)S2(=O)=O | 8 | . | . | -1 | . | . | .
CCC(=O)N1C[C@H](C)[C@@H](OC)CN(C)C(=O)c2ccc(NC(=O)Nc3ccc(Cl)cc3)cc2OC[C@H]1C | 0 | . | . | . | . | . | .
C[C@@H](NCCc1ccc(O)cc1)[C@@H](O)c1ccc(O)cc1 | 1 | -1 | 5 | 0 | 0 | -3 | .
CC(=O)N1CCC2(CC1)C(C#N)=C(N)Oc1c2sc2nc(C)cc(C)c12 | 1 | -2 | 7 | . | 3 | -1 | .
COCCNC(=O)C[C@@H]1CC[C@H]2[C@H](COc3ccc(NC(=O)Nc4cccc(F)c4)cc3C(=O)N2C)O1 | 24 | . | . | . | . | . | .
C[C@H](CO)N1C[C@H](C)[C@@H](CN(C)C(=O)Nc2ccc(F)cc2)OCc2ccccc2-c2c(n(C)c3ccccc23)C1=O | 1 | . | . | 0 | . | . | .
Cc1ccc(C(=O)Nc2ccc(N3CCCC3)cc2)cc1 | -1 | -4 | 3 | 0 | -9 | -3 | .
Cc1noc(C)c1NC(=O)N[C@@H]1C=C[C@H](CC(=O)NCc2ccc(Cl)c(Cl)c2)O[C@H]1CO | -1 | . | . | 1 | . | . | .
O=C(NC1CCCC1)C(c1ccc(F)cc1)N(Cc1ccccc1Cl)C(=O)CCl (stereo unspecified) | 0 | -1 | 7 | 1 | 50* | -1 | >38
O=C(CCl)Nc1cccc(Oc2ccccc2)c1 | 1 | -7 | -1 | 0 | 65* | -1 | 35*
O=C(O)CN1C(=O)/C(=C\c2ccccc2OCc2ccc(Cl)cc2Cl)SC1=S | 11 | -21 | -23 | 1 | 8 | -2 | .
COc1ccc(/C=C2\CCc3c2nc2ccccc2c3C(=O)O)cc1OC | . | 2 | -4 | 0 | -496 | 3 | .
COc1cc(C(c2c(C)[nH][nH]c2=O)c2c(C)[nH][nH]c2=O)ccc1OC(C)C | -1 | 0 | -6 | 1 | 97* | 2 | 0.45*
COc1ccccc1/C=N/n1cnnc1 | -1 | -2 | 4 | . | . | -1 | .
CC1=Nc2cccc3cccc(c23)N1C | . | -2 | -6 | . | 78* | -1 | >38
CCC(=O)N/N=C(\C)CC(=O)Nc1cccc([N+](=O)[O-])c1 | . | -3 | 3 | . | 76* | 2 | 29*
CCCNC(=O)N1CC(=O)N2[C@H](CO)[C@@H](c3ccc(C#Cc4cccc(F)c4)cc3)[C@H]2C1 | . | . | . | 0 | . | . | .
CN(C)CC(=O)N1[C@@H](CO)[C@@H](c2ccccc2)C12CN(C(=O)c1cccc(F)c1)C2 | . | . | . | 1 | . | . | .
C[C@H]1CN([C@@H](C)CO)C(=O)Cc2cc(NC(=O)Cn3cnnn3)ccc2O[C@H]1CN(C)CC1CCCCC1 | -1 | . | . | 0 | . | . | .
C[C@H](CO)N1C[C@H](C)[C@@H](CN(C)C(=O)Nc2ccc(C(F)(F)F)cc2)Oc2ccc(NC(=O)Nc3ccc(F)cc3)cc2CC1=O | -4 | . | . | . | . | . | .
C[C@@H]1CN([C@@H](C)CO)C(=O)c2cc(C#CC3CC3)cnc2O[C@H]1CN(C)Cc1ccccc1C(=O)O | 1 | . | . | -8 | . | . | .
CC(C)c1ccc(/C=C(\c2nc3ccccc3[nH]2)S(=O)(=O)c2ccccc2)cc1 | . | -4 | -43 | . | 80* | -1 | 9.4*
SMILES | BioA inh | FadD28 binding | Rv3671c protease | TcdB GH inh | RecA splice inh | Mtb UGM inh | GFP chromo cs
CCc1ccc(NC(=O)CSc2ccc(-c3sc(C)nc3C)nn2)cc1 | 0 | -5 | -5 | 0 | 82* | 3 | >38
Cc1ccccc1CC1(CO)CCCN(C(=O)c2ccccc2Cl)C1 (stereo unspecified) | . | -1 | 1 | 1 | 8 | -2 | .
COc1cc2c(cc1OC)-c1cc3ccc4c(c3c[n+]1CC2)OCO4 | -24 | -2 | -8 | 0 | -43 | 4 | .
CCOc1ccc(C2C(C#N)=C(N)Oc3cc(O)ccc32)cc1OCC (stereo unspecified) | 5 | 1 | 1 | 1 | -8 | 0 | .
CSc1nnc(NC(=O)c2nc(S(=O)(=O)Cc3ccccc3)ncc2Cl)s1 | -1 | 0 | 6 | 0 | 72* | 0 | 30*
CC(=O)n1cc(N(C(=O)CCl)c2ccc(Cl)cc2)c2ccccc21 | 14 | -2 | 2 | . | 59* | -1 | 1.3*
CCS(=O)(=O)c1ncc(Cl)c(C(=O)Nc2ccc(S(=O)(=O)N3CCC(C)CC3)cc2)n1 | -4 | 8.9* | -128 | 0 | 96* | 2 | 1.4*
COc1cc2c(cc1OC)-c1c(OC)c(OC)cc3c1C(C2)N(C)CC3 (stereo unspecified) | 0 | 0 | -52 | 1 | 71* | -1 | 4.3*
Cc1ccc(-c2ccc3c(c2)O[C@@H](CN(C)C)[C@H](C)CN([C@H](C)CO)S3(=O)=O)cc1 | 3 | . | . | -3 | . | . | .
CCCCCOP(=O)(OCCCCC)C1(NS(=O)(=O)c2ccccc2)C=CC(=O)c2ccccc21 (stereo unspecified) | . | -3 | -17 | . | 81* | -3 | 6.7*
CO[C@H]1CN(C)C(=O)c2ccc(NC(C)=O)cc2OC[C@@H](C)N(C(=O)c2cccnc2)C[C@@H]1C | -3 | . | . | 0 | . | . | .
C/C(CC(=O)Nc1cc(C)ccn1)=N\NC(=O)COc1cccc(C)c1 | . | . | . | . | 94* | . | 7*
O=[N+]([O-])c1ccc(Sc2cccc[n+]2[O-])c2nonc12 | . | 2 | . | -2 | 45* | . | 19*
CCCCn1c(NC(=O)c2ccco2)c(S(=O)(=O)c2ccc(C)cc2)c2nc3ccccc3nc21 | . | -1 | . | 0 | 57* | . | ?
Cc1ccccc1-n1c(SCC(=O)c2cc(C)n(C)c2C)nnc1-c1cccnc1 | . | -4 | -1 | . | 2 | 2 | .
O=c1cc(N=Nc2ccc(Cl)cc2)[nH]c(=O)[nH]1 | -4 | 2 | -9 | 1 | 88* | 1 | ?
CCCNC(=O)N1C[C@H](C)[C@@H](OC)CN(C)C(=O)c2ccc(NS(C)(=O)=O)cc2OC[C@H]1C | -2 | . | . | -2 | . | . | .
COC(=O)c1ccc(NC(=O)c2nc(S(=O)(=O)Cc3cccc(C)c3)ncc2Cl)cc1 | -1 | -1 | -25 | -6 | 73* | 2 | 0.57*
Cc1ccc(NS(=O)(=O)c2ccc3c(c2)n(C)c(=O)n3C)c(C)c1 | 7 | -3 | 0 | 1 | 0 | -1 | .
CC(C)Cn1c(C(C)C)nc([N+](=O)[O-])c1S(=O)(=O)c1ccc(F)cc1 | 0 | -1 | -3 | . | 51* | -2 | >38
C[C@H](CO)N1C[C@H](C)[C@H](CN(C)C(=O)Nc2cccc3ccccc23)Oc2ccc(NS(=O)(=O)c3ccc(Cl)cc3)cc2CC1=O | -1 | . | . | 0 | . | . | .
COC1(OC)C(/C=C/c2ccc(Cl)cc2)C(C#N)(C#N)C1(OC)OC (stereo unspecified) | . | -6 | 0 | . | 73* | -3 | >38
COCC(=O)Nc1ccc2c(c1)C(=O)N(C)C[C@@H](OC)[C@@H](C)CN(Cc1ccccc1OC)[C@H](C)CO2 | 0 | . | . | -1 | . | . | .
COc1ccc(NC(=O)c2sc3nc(Cc4ccccc4)cc(C(F)(F)F)c3c2N)cc1OC | . | -2 | 8 | 0 | -31 | 3 | .
